GLP1R cytotox – cytotoxicity counter-screen for GLP-1 receptor inverse agonists; 410,000 compounds, 0.13% hits; Potency, µM (titrated, usually from 38.3 µM), without a hit: at the highest dose activity change, negative = inhibition, actives largely listed as inhibitors; HEK293 cAMP-luciferase reporter cells, luminescence, 24 h;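 also: loss of luciferase light is scored as toxicity; potency is read from the fitted curve at half-maximal effect; % is scaled to controls: 0 for no effect and ±100 for the full control effect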
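MLSMR compounds, 24 hr on cells at 37 deg C/5% CO2; luminescence after luciferase reagent (12 min RT). Inhibition counted as the undesired cytotoxic outcome.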
TSHR antagonist – antagonists of human thyroid stimulating hormone receptor. P16473. TSHR-expressing cells, TSH-stimulated cAMP HTRF, 2 h; stronger effect = lower value. activity change, negative = inhibition, % at 11.5 µM. 330,000 compounds, 0.2% hits. AID 504810;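 active = activity change below a set negative limit, meaning inhibition stronger than a set level, cut at about -70% in these data; inconclusive = activity change between two set negative limits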; also: % is scaled to controls: 0 for no effect and ±100 for the full control effect
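TSHR-expressing cells were treated with compounds, then stimulated with TSH at EC80 (4nM final) for 2 hours at 37 deg C. Cellular cAMP was measured by HTRF competition between lysate cAMP and cAMP-d2 for a cryptate-labelled anti-cAMP antibody.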
GLP1R inv ag – inverse agonists of human GLP-1 receptor; P43220; HEK293 GLP-1R CRE-luciferase, luminescence, 24 h; GLP-1R form is constitutively active; Potency, µM (top dose mostly 38.3 µM), inactives show top-dose activity change, negative = inhibition, most hits filed as inhibitors; 410,000 compounds, 1.6% hits; AID 624417; also: potency is read from the fitted curve at half-maximal effect; % is scaled to controls: 0 for no effect and ±100 for the full control effect; nearly all actives have a fitted effect of over 55% in size
Target sequence (P43220 whole entry, looked up): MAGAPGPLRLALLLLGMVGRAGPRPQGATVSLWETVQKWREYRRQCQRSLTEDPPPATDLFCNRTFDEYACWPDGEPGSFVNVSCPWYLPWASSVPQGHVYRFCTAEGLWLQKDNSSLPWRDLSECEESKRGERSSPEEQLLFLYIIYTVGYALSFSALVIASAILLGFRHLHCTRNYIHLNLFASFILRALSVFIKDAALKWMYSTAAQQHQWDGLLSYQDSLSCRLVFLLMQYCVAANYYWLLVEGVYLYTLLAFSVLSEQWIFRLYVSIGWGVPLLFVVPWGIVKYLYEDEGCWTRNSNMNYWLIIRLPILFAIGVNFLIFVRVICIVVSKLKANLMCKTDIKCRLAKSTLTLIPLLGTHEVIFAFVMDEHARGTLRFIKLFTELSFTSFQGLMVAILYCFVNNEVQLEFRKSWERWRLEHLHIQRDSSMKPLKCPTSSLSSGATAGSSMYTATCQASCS
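Readout was luciferase luminescence, measured 12 min after detection reagent at room temperature. Beforehand, GLP-1R reporter HEK293 cells had sat 12 h, then received compounds for 24 hr at 37 deg C.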
PTHR1 agonist – agonists of human PTHR1 parathyroid hormone receptor; Q03431; HEK293 GP2 PTHR1 cells, GloSensor cAMP luminescence, 1 h; Potency, µM (titrated, usually from 115 µM), for the others: at the top dose activation, actives largely listed as activators; 410,000 compounds, 0.075% hits; also: potency is read from the fitted curve at half-maximal effect; nearly all actives have a fitted effect of over 55% in size
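HEK-293-derived GP2 cells expressing PTHR1 and a GloSensor cAMP reporter, 3,000/well, plated overnight, given luciferin plus IBMX (each 0.5 mM as added) for 1 h at 37 °C, then compound for 1 h at 37 °C. Luminescence was read after 15 min at room temperature.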
GLP-1R agonist – agonists of human GLP-1 receptor | P43220 | HEK293 GLP-1R CRE-luciferase, luminescence, 4-6 h; cells express a hypersensitive GLP-1R form | Potency, µM (top dose mostly 45.6 µM), for the others: at the top dose activation, most hits filed as activators | 380,000 compounds, 0.007% hits | AID 624172; also: potency is read from the fitted curve at half-maximal effect; % of control where 0% means no effect
* hit, by the source's call; i = inactive; u = inconclusive; x = no result given; [ ] = another dose, or the depositor's remark. An excerpt weighted towards active compounds, which were near 1.8% of everything screened. Unless noted, calls follow the shape of the dose curve; as a rule, active = well fitted curve in the direction sought with a large enough effect; inconclusive = small, poorly fitted or top-dose-only effect, or another doubt; inactive = no such curve, though single readings can be large; an effect the other way counts as inactive or inconclusive.

SMILES | GLP1R cytotox | TSHR antagonist | GLP1R inv ag | PTHR1 agonist | GLP-1R agonist
Clc1ccc(/C=N\Nc2ccccc2)cc1 | -16% | 7 | 4µM* | -1% | -5%
CC1(C)C(C(=O)O)N2C(=O)CC2S1(=O)=O (centres undefined) | x | x | x | x | -2%
O=C(CN1c2ccccc2Sc2ccccc21)NNC(=O)Nc1cccc(Cl)c1 | u | -14 | 3.5µM* | -27% | 5%
NC(=S)N=Nc1c(O)n(Cc2ccccc2)c2ccccc12 | u | -2 | u | i | -1%
COc1ccc(OC)c(-c2csc(NC(=O)c3ccc(F)cc3)n2)c1 | -19% | u | 10µM* | -13% | -2%
CCN(CCCNC(=O)c1ccc(Sc2ccc(Cl)cc2)c(NC(C)=O)c1)c1ccccc1 | -9% | x | 10µM* | -29% | x
CCOC(=O)[C@]12CCCC=C1N(CCc1ccc(OC)c(OC)c1)C(=O)[C@H](CC(=O)NCCCCc1ccccc1)C2 | -27% | x | 10µM* | 3% | x
COc1ccc(C)cc1NC1(c2ccccc2)C(=O)c2ccccc2C1=O | -1% | x | -15% | i | 3%
COC(=O)N/N=C/c1cn(CCCOc2ccccc2)c2ccccc12 | 7% | 52 | 10µM* | -96% | 4%
COc1ccc(C(C(=O)NC(C)(C)C)n2c(=O)c(-c3cc4ccccc4[nH]3)nc3ccccc32)cc1 (centres undefined) | i | x | 10µM* | -11% | x
Cc1nc2c(-c3ccc(F)cc3)c(C)nn2c(C)c1CCC(=O)NC(C)CCc1ccco1 (centres undefined) | 14% | -12 | 7.1µM* | -17% | -1%
CN1CCC(N(C)C(=O)c2sc3cc(F)ccc3c2Cl)CC1 | 6% | 12 | 7.1µM* | i | 3%
CC1(c2ccc(OC(F)F)cc2)NC(=O)N(CC(=O)Nc2ccc(F)cc2)C1=O (centres undefined) | -13% | 7 | u | -8% | 17%
C=CCc1cccc(C=NNC(=O)CN2CCN(Cc3ccccc3)CC2)c1O | x | -16 | x | x | x
CCOC(=O)C1=C(N)Oc2cc(O)ccc2C1c1ccc([N+](=O)[O-])cc1 (centres undefined) | -7% | -9 | 10µM* | -7% | 7%
COc1ccc(N(C)C(=O)c2cn(C3CCCCC3)c(=O)c3c2c2ccccc2n3C)cc1 | -9% | x | u | -2% | x
Cc1ccc(CN(C)C(=O)c2ccccc2Sc2ccccc2C#N)cc1 | 2% | -6 | 10µM* | -23% | 6%
Cc1ccc(OCC(=O)N2N=C(C(F)(F)F)CC2(O)C(C)(C)C)cc1C (centres undefined) | -28% | -8 | -57% | -15%[57.5 µM] | -2%
O=C(Nc1nccs1)C12CC3CC(C1)CC(C(=O)Nc1nccs1)(C3)C2 | -14% | -3 | 4.5µM* | -12% | -23%
CCc1ccc(CNC(=O)c2c3c(nc4ccccc24)C(=O)N(C2CCCCC2)C3)cc1 | 2% | x | u | i | x
Cc1ccc(S(=O)(=O)N2CCCC(C(=O)NC3CCCC3)C2)cc1Cl (centres undefined) | 2% | -84* | 5% | i | 0%
Cc1ccc(CN2c3ccccc3-c3nc(SCC(=O)NCCc4ccccc4)ncc3S2(=O)=O)cc1 | 24% | x | 41% | 7% | x
Cc1ccc(C)c(N2CCN(C(C(=O)NC3CCCC3)c3ccco3)CC2)c1 (centres undefined) | 3% | x | 2% | -19% | x
COCCn1c(C)cc(C(=O)CSc2nnnn2C2CCCC2)c1C | -1% | -8 | 2.2µM* | -13% | -30%
Cc1ccc(C2=NN(C(=O)c3cccs3)C(c3ccccc3O)C2)cc1 (centres undefined) | -16% | 10 | 9% | -61% | -9%
SMILES | GLP1R cytotox | TSHR antagonist | GLP1R inv ag | PTHR1 agonist | GLP-1R agonist
CCOC(=O)c1sc(NC(=O)Nc2ccccc2Cl)cc1C | u | 0 | 7.9µM* | -17% | -15%
OC1(c2ccccc2)CC(c2ccccc2)c2ccccc2O1 (centres undefined) | u | x | 11µM* | -36% | 1%
Cc1cc(C(=O)CSc2nc(N)cc(=O)[nH]2)c(C)n1CC1CCCO1 (centres undefined) | 0% | 6 | 9% | -23% | 12%
C/C(=N\N=C(N)N)c1ccc(Cl)c(Cl)c1 | u | -8 | 8.9µM* | -3% | -2%
CN(C)c1cccc(C(=O)Nc2nc3ccccc3[nH]2)c1 | 2% | 12 | 3.5µM* | -92% | -5%
Cc1ccc(S(=O)(=O)N2CCC(C(=O)NC3CCCC3)CC2)cc1Cl | 5% | 10 | 3% | -15% | 3%
CCOC(=O)c1cc(C)n(Cc2cccc(OC)c2OC)c1C | 4% | -22 | 4µM* | -26%[57.5 µM] | 2%
CSc1ccc(S(=O)(=O)N2c3ccccc3CC2C)cc1 (centres undefined) | -7% | 17 | 5µM* | -62% | -4%
C/C(CCc1ccc2c(c1)OCO2)=N\NC(=S)NC(C)C | 3.2µM* | 9 | u | 26% | -2%
COc1cccc(F)c1C(C[N+](=O)[O-])c1c(N)n(C)c(=O)n(C)c1=O (centres undefined) | u | -13 | 3.2µM* | -12% | -6%
Cc1nc2c(-c3ccc(F)cc3)cnn2c(N)c1-c1ccc(F)cc1 | -16% | -11 | 2µM* | -18% | 16%
COc1ccc(CN(C(=S)Nc2ccccc2)C2CC(=O)N(c3ccc(F)cc3)C2=O)cc1 (centres undefined) | 0% | -36 | u | i | -27%
COc1cc(C2NC(=O)c3ccccc3O2)cc(OC)c1OC (centres undefined) | 4% | 9 | 0% | -16% | -4%
Cc1cnn(CCC(=O)NNC(=S)NCC(C)C)c1 | u | 1 | u | 9% | 0%
CCOc1ccccc1N=NC1C(=O)N(C(N)=S)N=C1C (centres undefined) | u | -20 | 0.89µM* | -8% | -2%
Cc1ccc(S(=O)(=O)N2CCC(C(=O)NCc3ccccc3CN3CCCC3)CC2)cc1C | -27% | 2 | 4.5µM* | i | 0%
CCOC(=O)C(Sc1cc(-c2ccccc2)nc2ncnn12)C(C)=O (centres undefined) | 3.5µM* | 0 | u | i | 1%
COc1ccc(CNS(=O)(=O)c2ccc(-c3cc(C(F)(F)F)on3)s2)cc1OC | -9% | x | u | -74% | x
